The text below walks through data of publication PMC4336329 (PLoS ONE, 2015).

About 14,000 (4.5%) of roughly 310,000 compounds showed an effect of 50% or more. The effect is printed as a negative number. Shown is part of a subset that was picked to be rich in strong results.
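Note: peak tail current of the secondary pulse compared with the same well before compound.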

human ether-à-go-go-related gene (hERG) potassium channel, sequence (Q12809 whole entry, looked up): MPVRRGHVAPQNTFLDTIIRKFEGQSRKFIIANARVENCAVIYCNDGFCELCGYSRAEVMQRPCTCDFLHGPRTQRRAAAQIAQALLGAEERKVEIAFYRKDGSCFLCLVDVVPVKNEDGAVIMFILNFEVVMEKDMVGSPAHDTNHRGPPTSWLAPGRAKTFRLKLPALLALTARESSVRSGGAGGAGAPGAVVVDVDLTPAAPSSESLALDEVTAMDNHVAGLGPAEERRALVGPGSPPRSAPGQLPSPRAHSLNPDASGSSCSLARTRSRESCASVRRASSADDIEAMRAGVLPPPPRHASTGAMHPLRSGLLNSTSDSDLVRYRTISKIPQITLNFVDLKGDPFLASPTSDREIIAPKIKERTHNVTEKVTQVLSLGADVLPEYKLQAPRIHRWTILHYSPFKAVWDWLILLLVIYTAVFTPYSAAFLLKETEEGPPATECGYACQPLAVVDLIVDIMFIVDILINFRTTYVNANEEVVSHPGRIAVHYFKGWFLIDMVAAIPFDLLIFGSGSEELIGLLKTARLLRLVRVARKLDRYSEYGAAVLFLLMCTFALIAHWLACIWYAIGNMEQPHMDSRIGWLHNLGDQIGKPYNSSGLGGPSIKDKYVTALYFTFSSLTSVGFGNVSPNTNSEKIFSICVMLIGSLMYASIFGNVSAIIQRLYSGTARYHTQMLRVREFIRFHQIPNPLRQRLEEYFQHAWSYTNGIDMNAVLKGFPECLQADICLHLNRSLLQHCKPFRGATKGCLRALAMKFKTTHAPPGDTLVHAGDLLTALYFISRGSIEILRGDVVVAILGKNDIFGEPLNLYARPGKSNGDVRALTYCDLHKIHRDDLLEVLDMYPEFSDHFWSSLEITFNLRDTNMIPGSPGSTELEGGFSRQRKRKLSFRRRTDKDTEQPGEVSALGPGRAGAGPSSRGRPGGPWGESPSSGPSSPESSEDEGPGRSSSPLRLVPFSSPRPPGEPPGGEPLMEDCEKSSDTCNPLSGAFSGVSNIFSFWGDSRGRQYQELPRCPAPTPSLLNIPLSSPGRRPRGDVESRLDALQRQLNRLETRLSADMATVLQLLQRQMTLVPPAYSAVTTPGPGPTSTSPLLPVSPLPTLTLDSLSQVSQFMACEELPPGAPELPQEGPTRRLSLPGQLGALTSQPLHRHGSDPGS

The test concerns the target human ether-à-go-go-related gene (hERG) potassium channel (human, UniProt Q12809). Kind of test: primary screen, population patch clamp on CHO cells stably expressing hERG; higher = less effect of the substance.
`C[C@@H]1CN(C(=O)c2cc(COc3cccc(C(F)(F)F)c3)on2)C[C@H](C)O1`: the “hERG current change (%, negative = inhibition) at 10uM” value was found to be 8.11%.

In the case of `O=C1C2CCCN2C(=O)N1CCN1CCN(c2ccccc2)CC1` (centres unmarked), the “hERG current change (%, negative = inhibition) at 10uM” value is given as -8%.

With `O=C(CCC(=O)N1CCN(c2ccc(F)cc2)CC1)c1ccccc1`, the “hERG current change (%, negative = inhibition) at 10uM” value was -12.7%.

In the case of `O=C(C1CCCN(S(=O)(=O)c2cc(Cl)ccc2Cl)C1)N1CCOCC1` (centres unmarked), the “hERG current change (%, negative = inhibition) at 10uM” value was -33.2%.

Take `O=C(c1coc(=O)c2ccccc12)N1CCN(Cc2ccccc2)CC1`: the “hERG current change (%, negative = inhibition) at 10uM” value is -51.2%.

With `COc1ccc(-n2c(-c3ccccc3)c[n+]3c2CCC3)cc1.[Br-]`, the “hERG current change (%, negative = inhibition) at 10uM” value is on record as -20.5%.

In the case of `Cc1cccc(N(Cc2ccccc2)C(=O)CSC(C)C(=O)Nc2cc(C)on2)c1` (centres unmarked), the “hERG current change (%, negative = inhibition) at 10uM” value is given as -53%.

On to `COC(=O)c1sc2nc3c(c(-c4cccs4)c2c1N)CCCC3`, for which the “hERG current change (%, negative = inhibition) at 10uM” value turned out to be 9.57%.

Consider `OCCN1CCOCCOc2ccccc2OCCOCC1`, for which the “hERG current change (%, negative = inhibition) at 10uM” value is 1.57%.

Turning to `CC(C)CC(COCc1cccc(C(F)(F)F)c1)N1CCN(C(=O)c2cccc(C(F)(F)F)c2)CCC1=O` (centres unmarked), the “hERG current change (%, negative = inhibition) at 10uM” value is listed as -12%.

Consider `CN1CCN(c2ccc(NC(=O)c3cc4ccccc4o3)cc2)CC1`, for which the “hERG current change (%, negative = inhibition) at 10uM” value was -72.3%.

Regarding `O=[N+]([O-])c1ccc(NC2CCN(Cc3ccccc3)CC2)c([N+](=O)[O-])c1`, the “hERG current change (%, negative = inhibition) at 10uM” value is given as -85.4%.

In the case of `COc1cc(NS(C)(=O)=O)c(OC)cc1NC(=O)c1ccccc1`, the “hERG current change (%, negative = inhibition) at 10uM” value is -9.96%.

As for `COc1ccc2oc(C(=O)OCC(=O)N3CCCCC3)c(C)c2c1`, the “hERG current change (%, negative = inhibition) at 10uM” value turned out to be 8.71%.

Take `O=C(/C=C/c1cccc([N+](=O)[O-])c1)N1CCN(C(=O)c2ccco2)CC1`: the “hERG current change (%, negative = inhibition) at 10uM” value is given as -64.8%.

For the compound `O=C(O)CCN1C(=O)CC(N2C(=O)/C(=C/c3ccc(Cl)cc3)SC2=S)C1=O` (centres unmarked), the “hERG current change (%, negative = inhibition) at 10uM” value was 18.8%.

With `Cc1cc(=O)[nH]c(Nc2cccc(Br)c2)n1`, the “hERG current change (%, negative = inhibition) at 10uM” value was 12.4%.

`CCc1cc(C(=O)c2ccc(OC)cc2)c(N)s1`: the “hERG current change (%, negative = inhibition) at 10uM” value is -12.7%.

As for `CCOC(=O)CON1C(=O)c2ccccc2C1=O`, the “hERG current change (%, negative = inhibition) at 10uM” value is listed as -5.5%.

In the case of `CCOc1ccc(CN2CCN(CC3=Cc4cccc(OC)c4OC3)CC2CCO)cc1` (centres unmarked), the “hERG current change (%, negative = inhibition) at 10uM” value is on record as -83.4%.

For the compound `CC(C)CC1c2[nH]c3ccccc3c2CCN1C(=O)CCC(=O)N(C)C` (centres unmarked), the “hERG current change (%, negative = inhibition) at 10uM” value is recorded as 3.88%.

As to `CC(C)Nc1oc(-c2cccc3ccccc23)nc1C#N`, the “hERG current change (%, negative = inhibition) at 10uM” value was 2.18%.

Regarding `COc1ccc2cc(C(=O)C3CCCN(C(=O)c4cccnc4)C3)ccc2c1` (centres unmarked), the “hERG current change (%, negative = inhibition) at 10uM” value turned out to be -25.1%.

As to `O=C1CN=C(c2ccccc2)c2cc(Br)ccc2N1Cc1cc(=O)n2ccccc2n1`, the “hERG current change (%, negative = inhibition) at 10uM” value is -51.7%.

Turning to `CCOC(=O)CN1CC23C=CC(O2)C(C(=O)NCCc2ccccc2)C3C1=O` (centres unmarked), the “hERG current change (%, negative = inhibition) at 10uM” value is given as 6.73%.

Regarding `N#C/C(=C\c1c(N2CCC(C(N)=O)CC2)nc2ccccn2c1=O)S(=O)(=O)c1ccc(Cl)cc1`, the “hERG current change (%, negative = inhibition) at 10uM” value is reported as -70.9%.

For `c1ccc(N2CCN(Cc3cnc(N4CCOCC4)s3)CC2)cc1`, the “hERG current change (%, negative = inhibition) at 10uM” value was found to be 29.4%.

For `CC1CC(C)CN(C(=O)CCc2ccccc2)C1` (centres unmarked), the “hERG current change (%, negative = inhibition) at 10uM” value is given as -2.16%.

Take `CCCN(CCC)C(=O)CCSCCC(=O)N(CCC)CCC`: the “hERG current change (%, negative = inhibition) at 10uM” value is listed as 14.5%.

As for `CCCC(c1nnnn1CCOC)N1CCN(c2nc3ccccc3s2)CC1` (centres unmarked), the “hERG current change (%, negative = inhibition) at 10uM” value is -66.2%.

As to `Cc1cc(C)n(-c2nc(SCCN(C)C)c3c4c(sc3n2)CCCC4)n1`, the “hERG current change (%, negative = inhibition) at 10uM” value is -53.7%.

For the compound `c1ccc(-c2nnc3ccc(N4CCCC4)nn23)cc1`, the “hERG current change (%, negative = inhibition) at 10uM” value is listed as 7.51%.

Turning to `COc1ccc(CCNC(=O)C(NS(=O)(=O)c2ccc3c(c2)CCN3C(C)=O)C(C)C)cc1OC` (centres unmarked), the “hERG current change (%, negative = inhibition) at 10uM” value was 25.1%.

As to `CCOC(=O)C(NC(=O)CC)(Nc1ccccc1)C(F)(F)F` (centres unmarked), the “hERG current change (%, negative = inhibition) at 10uM” value is 21.9%.

For `CCOC(=O)c1ccc(CSC(=N)N)o1`, the “hERG current change (%, negative = inhibition) at 10uM” value is 17.2%.

Turning to `CC(=O)N1CCN(c2ccc(NC(=O)c3ccc4ccccc4c3)cc2)CC1`, the “hERG current change (%, negative = inhibition) at 10uM” value worked out at -7.05%.

Consider `COCCn1nnnc1C(c1ccc(Cl)cc1)N1CCSCC1.Cl` (centres unmarked), for which the “hERG current change (%, negative = inhibition) at 10uM” value is listed as -51.9%.

As for `O=C(c1ccc(NS(=O)(=O)c2ccccc2)cc1)N1CCCC1`, the “hERG current change (%, negative = inhibition) at 10uM” value was -8.95%.

Take `O=C(NO)c1ccccc1C(F)(F)F`: the “hERG current change (%, negative = inhibition) at 10uM” value was 15.4%.

In the case of `COC(=O)Cn1cc(C(=O)OC)c2ccccc21`, the “hERG current change (%, negative = inhibition) at 10uM” value turned out to be -4.51%.

As for `Cc1nc(S/C(=C/c2ccc(-c3ccc(C(=O)O)cc3)o2)C(=O)O)n[nH]1`, the “hERG current change (%, negative = inhibition) at 10uM” value is -11.4%.
